Source: PubChem
EWS-Fli inh: blocks EWS/Fli oncoprotein-driven transcription; inhibition, % at 12.6 µM; AID 651661; hit rate 0.67% among 350,000; A673 NR0B1-luciferase reporter, viability-normalised;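 active means mean inhibition of at least 50% after viability correction, with every replicate also passing that limit; inconclusive means mean reaches 50% but only one of two replicates passes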;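 further: firefly luciferase signal divided by Alamar Blue viability fluorescence both relative to DMSO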
RAD54 branch: inhibitors of human RAD54 branch migration | hit rate 0.14% among 360,000 | inhibition, % at 10.4 µM | RAD54 Holliday junction branch migration, FAM/BHQ fluorescence | AID 602329 | Q92698;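 active means mean normalized replicate activity at least 40 and at least half of replicates scoring 40 or more; inconclusive means only one of the two criteria met; inactive means mean below 40 and under half of replicates reaching 40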;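 further: 0% = median of neutral control wells and 100% = median of positive control wells; inhibitors cause a drop in the FAM fluorescence signal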
CFTR F508del cor: CFTR F508del correction in bronchial cells | CFBE cells, YFP halide quenching; stimulated with forskolin plus potentiator P3; % fluorescence drop versus neutral controls | activity (quench increase), % at 7.58 µM | hit rate 0.36% among 350,000;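 active means mean added fluorescence quench of at least 8% versus neutral control, with both replicates also reaching 8%; inconclusive means only one of the mean or replicate conditions met; inactive means mean below 8% and not both replicates reaching 8%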;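 further: cells transiently co-express mutant CFTR-F508del with the halide-sensitive YFP; corrector assay measuring rescue of mutant channel to the surface after 24 h compound exposure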
RAD52 inh: RAD52 (human) annealing inhibition; P43351; recombinant RAD52 DNA annealing, FRET fluorescence; inhibition, % at 18.7 µM; hit rate 0.46% among 360,000; AID 651710;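 active means every replicate showing at least 50% inhibition; inconclusive means mean inhibition at least 50% but not in every replicate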
Target sequence (P43351 whole entry, looked up): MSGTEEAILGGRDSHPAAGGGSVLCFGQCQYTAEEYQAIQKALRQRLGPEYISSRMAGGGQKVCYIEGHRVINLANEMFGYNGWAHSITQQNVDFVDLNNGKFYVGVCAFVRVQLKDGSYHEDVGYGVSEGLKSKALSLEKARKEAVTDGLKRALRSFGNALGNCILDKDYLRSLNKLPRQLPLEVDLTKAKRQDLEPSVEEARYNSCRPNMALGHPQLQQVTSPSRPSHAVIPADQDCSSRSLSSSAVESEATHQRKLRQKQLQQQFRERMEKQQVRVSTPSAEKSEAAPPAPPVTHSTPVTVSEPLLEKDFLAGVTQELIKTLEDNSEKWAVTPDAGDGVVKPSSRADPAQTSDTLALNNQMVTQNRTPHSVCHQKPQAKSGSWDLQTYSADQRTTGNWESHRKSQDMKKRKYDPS
INS-1E GSIS act: GLuc luminescence reporter in INS-1E cells, primary screen for activators of glucose-dependent secretion of insulin; hit rate 0.61% among 370,000; activation, % at 16.6 µM; INS-1E GLuc reporter insulin secretion, 2-3 h; AID 743287;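 active means lowest replicate activation of at least 40%, so every replicate reaches that level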;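 further: 0% = median of neutral control wells and 100% = median of IBMX positive control wells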
LGR2 inh: blocks bursicon-induced cAMP signaling via Drosophila LGR2; HEK293 LGR2, CRE-luciferase, bursicon-stimulated, 4 h; inhibition, % at 9.99 µM; hit rate 0.35% among 380,000;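 active means drop in luminescence signal, shown as inhibition above about 50% in the replicate tests, limit read from the data, passing the limit was not always enough; inconclusive means probably only some replicates passing the limit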;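 further: agonist challenge used bursicon conditioned medium at about half maximal strength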
RAD52 DNA ctr: counter-screen for RAD52 inhibitors: DNA binding compounds | shares compounds with RAD52 inh | Salmon sperm DNA/acridine orange FP displacement | AC50, µM | hit rate 8% among 1,000;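 active means fitted half-maximal concentration for signal loss at or below twice the highest dose tested, in every separate run, actives reach about 64 µM in these data; inconclusive means runs disagree, or flat partial signal loss, or poor fit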
* hit, by the source's call. Only some compounds are listed: those with a hit (about 1.8% of all), similar ones and a draw of the others.

`O=C(O)/C(=C1/OC(=O)c2ccccc21)c1ccccc1` gave RAD54 branch 6.3.
Screening COc1ccc(NC(=O)CSc2nncn2C)cc1 returned EWS-Fli inh -11.1, RAD54 branch -5.0, CFTR F508del cor -3.2, RAD52 inh -12.2, INS-1E GSIS act 13.4 and LGR2 inh -0.3.
Screening COc1cccc2sc(N(CCCN(C)C)C(=O)c3ccc(S(=O)(=O)N4CCc5ccccc5C4)cc3)nc12 returned RAD54 branch 16.7, CFTR F508del cor 1.7, RAD52 inh 70.0*, INS-1E GSIS act -44.3, LGR2 inh 5.8 and RAD52 DNA ctr inactive.
Screening COc1ccc2nc(C)cc(Nc3ccc(N4CCN(C)CC4)cc3)c2c1 returned EWS-Fli inh 80.2*, RAD54 branch 97.6*, CFTR F508del cor -0.4, RAD52 inh 99.8*, INS-1E GSIS act 18.2, LGR2 inh -11.6 and RAD52 DNA ctr 42.3µM*.
`C[C@@H]1CN([C@@H](C)CO)C(=O)c2cccc(NC(=O)c3ccncc3)c2O[C@H]1CN(C)Cc1ccc(C(F)(F)F)cc1` gave EWS-Fli inh -8.4, RAD54 branch -14.5, CFTR F508del cor -2.4, RAD52 inh 4.0, INS-1E GSIS act 1.5 and LGR2 inh 13.7.
Screening CC1(C)CC(NC(=O)c2ccc(Cl)c(S(=O)(=O)N(Cc3ccccc3)c3ccccc3)c2)CC(C)(C)N1 returned EWS-Fli inh 55.0, RAD54 branch 13.3, CFTR F508del cor -4.4, RAD52 inh 51.5*, INS-1E GSIS act 0.7, LGR2 inh inconclusive and RAD52 DNA ctr inactive.
CCCN(C)C[C@H]1Oc2cc(-c3ccccc3)ccc2S(=O)(=O)N([C@@H](C)CO)C[C@H]1C was read as EWS-Fli inh 5.2, RAD54 branch -16.5, CFTR F508del cor -4.0, RAD52 inh -2.0, INS-1E GSIS act -4.2 and LGR2 inh 7.2.
Screening COc1ccc(C2c3ccc4ccccc4c3Oc3ncn(CCCN(C)C)c(=N)c32)cc1 (stereo not drawn) returned EWS-Fli inh 63.3*, RAD54 branch 23.3, CFTR F508del cor 0.1, RAD52 inh 79.6*, INS-1E GSIS act 0.2, LGR2 inh -3.0 and RAD52 DNA ctr inactive.
`CN1CCN(c2ccc(CNC(=O)c3ccc(-c4ccc(F)c(F)c4)c4ccoc34)cc2)CC1` gave EWS-Fli inh 11.3, RAD54 branch 2.8, CFTR F508del cor 1.9, RAD52 inh 54.5*, INS-1E GSIS act -3.7, LGR2 inh 8.4 and RAD52 DNA ctr inactive.
Screening COc1cc(-c2noc(C)c2C#CC2(O)CCCCC2)cc(OC)c1OC returned EWS-Fli inh 18.2, RAD54 branch 4.5, CFTR F508del cor -3.1, RAD52 inh -7.0, INS-1E GSIS act -42.2 and LGR2 inh 15.1.
Screening Cc1nn(-c2ccc(F)cc2)c2nc(N)c(C#N)c(-c3cccs3)c12 returned RAD54 branch 8.8.
CCCOc1cccc(C(=O)NC(=S)Nc2ccc(N3CCN(C)CC3)cc2)c1 was read as EWS-Fli inh -2.4, CFTR F508del cor 3.0, RAD52 inh 66.1*, INS-1E GSIS act -2.1, LGR2 inh -1.2 and RAD52 DNA ctr inactive.
For CC(=O)[C@@]1(O)CC[C@H]2[C@@H]3CCC4=CC(=O)CC[C@]4(C)[C@H]3[C@@H](O)C[C@@]21C the results were EWS-Fli inh -0.2, RAD54 branch -1.7, CFTR F508del cor 4.7, RAD52 inh -0.7 and LGR2 inh -0.4.
For COc1ccc(C(=O)c2ccc(OC)c(N)c2)cc1N the results were RAD54 branch -0.8.
For CCN1CCN(c2ccc(N=Cc3ccccc3O)cc2)CC1 the results were EWS-Fli inh -9.5, CFTR F508del cor -1.4, RAD52 inh 98.9*, INS-1E GSIS act 4.1, LGR2 inh -16.8 and RAD52 DNA ctr inactive.
Screening Cc1cc(C)c(NC(=O)Cc2ccc(-n3cccc3)cc2)c(C)c1 returned RAD54 branch 4.3, INS-1E GSIS act -0.7 and LGR2 inh -22.7.
